Compound activity: PubChem BioAssay, Broad Institute
A selection: hits, their analogues and other compounds. The true share with any hit is near 1.2%.
TcdB inh: inhibitors of Clostridioides difficile toxin B glycohydrolase | TcdB glycohydrolase enzymatic assay, plate reader | inhibition, % at 9.99 µM | 350,000 compounds, 0.24% hits | AID 652162; in the data active = inhibition above about 10%
PfHsp40 rescue: compounds rescuing yeast from Plasmodium falciparum HSP40 toxicity. S. cerevisiae expressing PfHsp40, growth rescue, ATP luminescence. growth rescue, % at 12.5 µM. 340,000 compounds, 0.68% hits. AID 504582; in the data active = growth rescue above about 28%, passing the limit was not always enough;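 note: yeast W303a lacking pdr1 and pdr3 grown in galactose medium; growth measured after three days at 30 °C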
Y pestis TopoI: blocks Yersinia pestis topoisomerase I activity; Y. pestis Topo-I cleavage product accumulation, plate reader; activity, % at 10 µM; 360,000 compounds, 0.064% hits; in the data active = activity above about 50%, passing the limit was not always enough
PrP 5UTR inh: suppresses PrP 5' UTR mRNA reporter expression; cell-based PrP 5' UTR mRNA reporter, plate reader; inhibition, % (test concentration not listed); 340,000 compounds, 0.35% hits; in the data active = inhibition above about 52%; note: 0 = median of the neutral control wells
Mtb BioA inh: blocks M. tuberculosis BioA enzyme activity; purified M. tuberculosis BioA enzyme, plate reader; inhibition, % at 9.99 µM; 360,000 compounds, 0.096% hits; in the data active = inhibition above about 40%
FadD28 FP inh: M. tuberculosis FadD28 bisubstrate binding inhibition; FadD28 bisubstrate probe binding, fluorescence polarization; 360,000 compounds, 0.22% hits; AID 588549; inhibition, % at 12.5 µM; in the data active = inhibition above about 8.5%, passing the limit was not always enough
Active calls of the source: *.

How did CCOC(=O)c1[nH]nc(-c2cc(CC)c(O)cc2O)c1-c1cscn1 do in these assays?
TcdB inh: 15.3*; PfHsp40 rescue: -0.5; Y pestis TopoI: -3.4; PrP 5UTR inh: -6.1; Mtb BioA inh: -0.8; FadD28 FP inh: -2.6

How did O=C(C[C@H]1CC[C@H](NC(=O)C2CC2)[C@H](CO)O1)NCCCN1CCOCC1 do in these assays?
TcdB inh: -1.3; Mtb BioA inh: 0.2

Results for CO[C@H]1CN(C)C(=O)c2cc(NC(=O)c3ccc4c(c3)OCO4)ccc2OC[C@@H](C)NC[C@@H]1C ?
TcdB inh: -0.4; Mtb BioA inh: 0.7

Results for Cc1ccc(S(=O)(=O)N(CCCO)CC(O)CON=C2c3ccccc3-c3ccccc32)cc1 (stereo not given) ?
TcdB inh: -4.9; PfHsp40 rescue: 28.9*; Y pestis TopoI: 21.2; PrP 5UTR inh: -19.6; FadD28 FP inh: -6.7

How did C[C@@H]1CN([C@H](C)CO)C(=O)Cc2cc(NC(=O)C3CCCCC3)ccc2O[C@@H]1CN(C)Cc1ccc(C(=O)O)cc1 do in these assays?
TcdB inh: 0.1; Mtb BioA inh: -1.3

What do the screens show for `CC(=O)NC(CC(=O)NNC(=O)c1cc2ccccc2cc1O)c1ccccc1` (stereo not given)?
TcdB inh: 2.9; PfHsp40 rescue: 78.5*; Y pestis TopoI: 3.8; PrP 5UTR inh: -9.5; Mtb BioA inh: -1.4; FadD28 FP inh: -2.7

Results for CC(=O)N(c1ccccc1)c1c(F)c(F)c(F)c(F)c1F ?
PfHsp40 rescue: 34.0*; Y pestis TopoI: 6.8; PrP 5UTR inh: -0.8; Mtb BioA inh: 0.1; FadD28 FP inh: 3.2

How did Cn1c(N)c(C(C[N+](=O)[O-])c2c(F)cccc2Cl)c(=O)n(C)c1=O (stereo not given) do in these assays?
TcdB inh: -5.5; PfHsp40 rescue: -1.1; Y pestis TopoI: -9.4; PrP 5UTR inh: -10.6; Mtb BioA inh: -1.7; FadD28 FP inh: -3.0

What do the screens show for `CS/C(=N\S(=O)(=O)c1ccc(N)cc1)NS(=O)(=O)c1cccs1`?
PfHsp40 rescue: 1.8; Y pestis TopoI: 2.0; PrP 5UTR inh: 3.7; Mtb BioA inh: 3.6; FadD28 FP inh: 30.4*

Results for CO[C@@H]1CN(C)C(=O)c2cc(NS(=O)(=O)c3ccc(-c4ccccc4)cc3)ccc2OC[C@H](C)NC[C@H]1C ?
TcdB inh: -1.1; Mtb BioA inh: -1.3

Results for CNc1cc(Cl)nc(SC)n1 ?
TcdB inh: 1.2; PfHsp40 rescue: 0.7; Y pestis TopoI: 6.8; PrP 5UTR inh: -17.4; FadD28 FP inh: 0.5

How did C[C@@H]1CCCCO[C@H](CN(C)C(=O)Nc2cccc3ccccc23)[C@@H](C)CN([C@@H](C)CO)C(=O)c2cc(NS(=O)(=O)c3ccccc3)ccc2O1 do in these assays?
TcdB inh: -3.4

What do the screens show for `CC(CNC(=O)C1CCCCC1)NC(=O)C1CCCCC1` (stereo not given)?
TcdB inh: -0.5; PfHsp40 rescue: 80.4*; Y pestis TopoI: 3.2; PrP 5UTR inh: 0.7; FadD28 FP inh: -0.2

How did CCOc1ccc(N2CC(C(=O)NC(C)C)CC2=O)cc1 (stereo not given) do in these assays?
PfHsp40 rescue: -3.6; Y pestis TopoI: -1.5; PrP 5UTR inh: -15.8; Mtb BioA inh: -1.0; FadD28 FP inh: -1.9

Results for COCCn1c(SCC(=O)Nc2ccc(F)cc2)nc2c([nH]c3ccccc32)c1=O ?
TcdB inh: -0.9; PfHsp40 rescue: 1.7; Y pestis TopoI: -3.3; PrP 5UTR inh: -6.2; Mtb BioA inh: -2.0; FadD28 FP inh: -2.9

Results for COc1ccc(NC(=O)Nc2cccc3c2O[C@@H](CN(C)CC2CC2)[C@H](C)CN([C@H](C)CO)C3=O)cc1 ?
TcdB inh: 0.2; Mtb BioA inh: 2.5

Results for NC(=O)C1(Nc2ccc(-c3ccc(Br)cc3)cc2)CCCC1 ?
TcdB inh: 11.5*; PfHsp40 rescue: -0.4; Y pestis TopoI: -3.4; PrP 5UTR inh: 49.8; FadD28 FP inh: -2.5

What do the screens show for `O=C(O)C[C@H]1c2ccccc2S(=O)(=O)N1C1CCCCC1`?
TcdB inh: 1.4; PfHsp40 rescue: -2.4; Y pestis TopoI: 5.0; PrP 5UTR inh: -4.1; Mtb BioA inh: 0.5; FadD28 FP inh: -0.5

How did COC(=O)c1ccccc1-c1c2ccc(=N)cc-2oc2cc(N)ccc12 do in these assays?
TcdB inh: -0.5; PfHsp40 rescue: -0.9; Y pestis TopoI: -14.0; PrP 5UTR inh: -6.4; Mtb BioA inh: -212.5; FadD28 FP inh: 128.6*
